A selection: hits, their analogues and other compounds. The true share with any hit is near 12%.
L3MBTL1 block = qHTS Assay for the Inhibitors of L3MBTL1; AlphaScreen L3MBTL1–H3K9me1 peptide binding; Potency, µM (highest dose often 57.1 µM), for inactives: at the top dose activity, negative = inhibition, most hits filed as inhibitors; actives 0.66% (n = 230,000); note: % is set by controls: 0 for no effect and ±100 for the full control effect; nearly all actives have a fitted effect of over 60% in size
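L3MBTL1 50 nM + b-AHA-H3(1-15)K9me1 75 nM, 30 min RT; compound added, 30 min RT; streptavidin donor/Ni-chelate acceptor beads 10 ug/mL each final, 30 min RT dark; AlphaScreen read.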
BAZ2B inh = qHTS Assay for Inhibitors of BAZ2B. AlphaScreen BAZ2B-H3K14Ac peptide displacement. Potency, µM (titrated, usually from 114 µM), for inactives: at the top dose activity change, negative = inhibition, usual class: inhibitors. actives 4.4% (n = 360,000); note: % is set by controls: 0 for no effect and ±100 for the full control effect; nearly all actives have a fitted effect of over 60% in size
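BAZ2B (50 nM) with biotin-H3(5-23)K14Ac peptide (50 nM) in PBS pH 7.4, 0.01% Tween-20, preformed 30 min, then compound 30 min at room temperature; top concentration 110uM. AlphaScreen streptavidin donor/nickel chelate acceptor beads (10 ug/mL final), 20 min dark, signal read.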
G9a inh = qHTS Assay for Inhibitors of Histone Lysine Methyltransferase G9a | AID 504332, 2011 | actives 8.8% (n = 350,000) | G9a H3K9 monomethylation, AlphaScreen, 2 h | Histone-lysine N-methyltransferase EHMT2 (Homo sapiens), Q96KQ7 | Potency, µM (highest dose often 102 µM), for the others: at the highest dose activity, negative = inhibition, actives largely listed as inhibitors; note: % is set by controls: 0 for no effect and ±100 for the full control effect; nearly all actives have a fitted effect of over 75% in size
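Signal arises when biotinylated H3K9 peptide, once monomethylated, bridges streptavidin donor and antibody-captured acceptor beads. Enzyme at 20 nM was preincubated 15 min with test compounds; peptide 500 nM and SAM 20 uM then reacted for 2 h.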
Sfp PPTase inh = qHTS Assay for Inhibitors of Bacillus subtilis Sfp phosphopantetheinyl transferase (PPTase). Biochemical Sfp PPTase activity, qHTS. Potency, µM, inactives show largest response in the series, negative = inhibition, most hits filed as inhibitors. actives 3.5% (n = 310,000);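 note: the enzyme is Sfp with the accession as filed and its product quenches rhodamine fluorescence; 0% = enzyme reaction without inhibitor and -100% = no enzyme wells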
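Sfp 15 nM + cpd, 15 min RT; start w/ rhodamine-CoA 5 uM, BHQ-2-YbbR 12.5 uM (final); 50 mM Hepes pH 7.6, 10 mM MgCl2, 0.01% NP-40, 0.01% BSA; read 525/598 nm at 0 and 30 min.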
JMJD2A Tudor = qHTS Assay for Inhibitors of JMJD2A-Tudor Domain | Potency, µM (doses to about 114 µM), inactives show top-dose activity change, negative = inhibition, usual class: inhibitors | Lysine-specific demethylase 4A (Homo sapiens), O75164 | AID 504339, 2011 | AlphaScreen JMJD2A-Tudor / H3K4me3 peptide binding | actives 4.4% (n = 390,000); note: % is set by controls: 0 for no effect and ±100 for the full control effect; nearly all actives have a fitted effect of over 50% in size
HP1b binding inh = HTS for Inhibitors of HP1-beta Chromodomain Interactions with Methylated Histone Tails. Chromobox protein homolog 1 (Homo sapiens), P83916. AlphaScreen HP1-beta / biotin-H3K9me3 peptide binding. Potency, µM (titrated, usually from 114 µM), without a hit: top-dose activity change, negative = inhibition, hits mostly inhibitors. actives 0.56% (n = 390,000). AID 540317, 2011; note: nearly all actives have a fitted effect of over 70% in size
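HP1-beta protein (50 nM final) preincubated 30 min at room temperature with biotinylated H3(1-18)K9me3 peptide (50 nM) in PBS pH 7.4, 0.01% Tween-20, then compound added for 30 min. AlphaScreen streptavidin donor/nickel chelate acceptor beads (10 ug/mL final), 30 min dark, luminescence read.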
An asterisk follows results filed as active; ? = inconclusive; . = no result given; [ ] = dose if it differs, or a comment. Calls come from the whole dose curve; as a rule, active = well fitted curve in the direction sought with a large enough effect; inconclusive = small, poorly fitted or top-dose-only effect, or another doubt; inactive = no such curve, though single readings can be large; an effect the other way counts as inactive or inconclusive. Potency is the fitted concentration of half-maximal effect.

SMILES	L3MBTL1 block	BAZ2B inh	G9a inh	Sfp PPTase inh	JMJD2A Tudor	HP1b binding inh
COc1cc2c(cc1OC)C(C(=O)Nc1ccccn1)C(c1cccnc1)N(C)C2=O (stereo not drawn)	-2%	79µM*	.	16%	-12%[57.1 µM]	81%
CC1CCN(c2cc3c(cc2F)c(=O)c(S(=O)(=O)c2cccc(Cl)c2)cn3Cc2ccccc2)CC1	.	-1%	0%[59 µM]	.	-19%	16%
COc1ccc2[nH]cc(CCNc3ncncc3-c3cccc(NS(C)(=O)=O)c3)c2c1	.	.	-34%[0.501 µM]	?	.	.
CCOc1ccccc1Nc1nnc(-c2cc3cc(OC)ccc3oc2=O)s1	.	-3%	7%[59 µM]	.	-32%	31%
CC(/C=N/Nc1nc(C)cc(=O)[nH]1)=C\c1ccccc1	.	-4%	?	-1%	-17%	72%
CCC(=O)Nc1ccc(-c2csc(C)n2)cc1	1%	1%	-2%	11%	0%	9%
COc1cccc(N2CCN(C(=O)C3CCN(S(=O)(=O)c4c(C)noc4/C=C/c4ccccc4F)CC3)CC2)c1	.	-6%	8%[59 µM]	.	-30%	10%[57 µM]
Cc1ccc(S(=O)(=O)CCC(=O)Nc2ccc(Br)cc2)cc1	.	-2%	?	6%	-8%	50%
Cc1ccc(/C([O-])=C(/C(=S)Nc2ccc(SC(F)F)cc2)[n+]2ccccc2)cc1[N+](=O)[O-]	-20%	?	22µM*	13µM*	?	-21%
CCOC(=O)NNc1ccccc1	12%	-3%	.	10%	-11%	4%
CC(C)(O)C#Cc1ccc(CN2CCN(C3CCCCC3)C(CCO)C2)s1 (stereo not drawn)	2%	-4%	1%	16%	-1%	31%
O=C1C(=O)N(c2ccccn2)C(c2ccc(F)cc2)/C1=C(/O)c1ccc(Br)cc1 (stereo not drawn)	-6%[2.29 µM]	-1%	14%[0.501 µM]	18%	-16%	17%
O=C(Nc1ccccc1N1CCOCC1)c1cc(-c2ccco2)nc2ccccc12	.	50µM*	?	-16%	?	?
COc1cc(O)c2c(c1)OC(c1ccc(O)cc1)CC2=O (stereo not drawn)	3%	-10%	-7%[59 µM]	-1%	-23%	74%
COc1cc(/C=C2/NC(=O)N(c3cccc(Cl)c3)C2=O)ccc1O	-3%	-22%	-2%	-6%	-14%	41%
COc1cc(C(=O)OCC(=O)c2cc(C)n(C)c2C)cc(OC)c1OC	-3%	0%	5%[59 µM]	-19%	32µM*	?
COc1ccccc1C1C(C(C)=O)=C(O)C(=O)N1CCc1ccccc1 (stereo not drawn)	4%	-38%	45µM*	9%	-22%[57.1 µM]	43%
O=C(OC1CCOC1=O)C1CCN(S(=O)(=O)c2c(Cl)cccc2Cl)CC1 (stereo not drawn)	-13%	?	?	.	-21%	5%
CCOc1ccc(-n2c(SCC(=O)Nc3ccc(C(=O)O)cc3)nc3ccccc3c2=O)cc1	.	-11%	-3%	2%	-3%	31%
Cc1cc(C(=O)OCC(=O)Nc2sc3c(c2C#N)CCC(C)C3)c2ccccc2n1 (stereo not drawn)	?	-38%	45µM*	?	-34%	-2%
Cc1ccccc1NC1=C/C(=N\S(=O)(=O)c2cccs2)c2ccccc2C1=O	.	10µM*	3.2µM*	-18%	6.3µM*	?
CNC(=O)COc1ccc(S(=O)(=O)N2CCCC2)cc1	2%	-3%	-1%	1%	11µM*	-14%
Cc1sc2nc3ccc(N4CCCCC4)nn3c(=O)c2c1C	10%	8%	32µM*	-16%	3%	9%
N#CC1=C(SCc2ccccc2)NC(=O)CC1c1ccc(O)cc1 (stereo not drawn)	-5%[11.4 µM]	6%	-14%[12.7 µM]	-1%	-12%	10%
COc1ccc(NC(=O)c2ccc3c(c2)N(Cc2cccc(Cl)c2)C(=O)c2ccccc2S3(=O)=O)cc1Cl	.	-16%	-6%[59 µM]	.	-14%	34%

Source: PubChem
